Results on 40 compounds are retold here after the supplement of paper PMC8975748.

Where a name gives a salt, the structure may show the parent alone.

This test deals with Saccharomyces cerevisiae BY4741 SeMeCo community. Briefly: z-score of prototroph abundance vs DMSO median; higher = larger share of this subpopulation than in DMSO controls. The note with it: 10 µM; 24 h; SM minimal medium; subpopulation (auxotrophy): Prototroph. As for the experimental part:
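Fluorescent four-plasmid SeMeCo (self-establishing metabolically cooperating S. cerevisiae BY4741 community; plasmids pH-mRuby2, pL-mWasabi, pU-eCFP, pM-TagRFP657) was grown 24 h in minimal SM medium with each Selleck FDA-approved drug at 10 µM in 384-well plates. Cells were fixed and imaged by high-content confocal microscopy. For each auxotrophic subpopulation (and the prototroph), a z-score gives the deviation from the DMSO vehicle-control population median.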
Regarding `C[C@@H](O)[C@H]1C(=O)N2C(C(=O)O)=C(S[C@@H]3CN[C@H](C(=O)N(C)C)C3)[C@H](C)[C@H]12` [Meropenem Trihydrate], the “z-score of prototroph abundance” value was -0.19.

Turning to `CCCCOc1ccc(C(=O)CCN2CCCCC2)cc1` [Dyclonine HCl], the “z-score of prototroph abundance” value was 0.35.

As for `C[C@@H](NCCCc1cccc(C(F)(F)F)c1)c1cccc2ccccc12` [Cinacalcet HCl], the “z-score of prototroph abundance” value was -0.37.

For `CC(C)N1CCN(c2ccc(OCC3COC(Cn4cncn4)(c4ccc(Cl)cc4Cl)O3)cc2)CC1` (stereo not given) [Terconazole], the “z-score of prototroph abundance” value was determined as 1.34.

On to `OCCOCCN1CCN(C2=Nc3ccccc3Sc3ccccc32)CC1` [Quetiapine Fumarate], for which the “z-score of prototroph abundance” value was -0.49.

`O=C(c1ccc(OCCN2CCCCC2)cc1)c1c(-c2ccc(O)cc2)sc2cc(O)ccc12` [Raloxifene HCl]: the “z-score of prototroph abundance” value is 0.44.

For the compound `C#C[C@]1(O)CC[C@H]2[C@@H]3CCC4=CCCC[C@@H]4[C@H]3C(=C)C[C@@]21CC` [Desogestrel], the “z-score of prototroph abundance” value worked out at 0.47.

For `NC12CC3CC(CC(C3)C1)C2` [Amantadine HCl], the “z-score of prototroph abundance” value is 0.23.

`O=C(O)CCNC(=O)c1ccccc1` [Betamipron]: the “z-score of prototroph abundance” value is -0.09.

For `CNCCC(Oc1ccc(C(F)(F)F)cc1)c1ccccc1` (stereo not given) [Fluoxetine HCl], the “z-score of prototroph abundance” value was determined as 0.06.

Regarding `C[N+]1(C)[C@@H]2C[C@@H](OC(=O)C(O)(c3cccs3)c3cccs3)C[C@H]1[C@@H]1O[C@@H]12` [Tiotropium Bromide hydrate], the “z-score of prototroph abundance” value came to 0.56.

On to `Cn1cc(C(=O)[C@@H]2CCc3[nH]cnc3C2)c2ccccc21` [Ramosetron Hydrochloride], for which the “z-score of prototroph abundance” value is -0.53.

In the case of `Oc1ccc(C2CNCCc3c2cc(O)c(O)c3Cl)cc1` (stereo not given) [Fenoldopam mesylate], the “z-score of prototroph abundance” value was determined as 0.87.

In the case of `C[C@]12CC[C@@H]3c4ccc(OS(=O)(=O)O)cc4CC[C@H]3[C@@H]1CCC2=O` [Estropipate], the “z-score of prototroph abundance” value amounted to 0.59.

For `COc1cnc(NS(=O)(=O)c2ccc(N)cc2)nc1` [Sulfameter], the “z-score of prototroph abundance” value was found to be 0.

`Cc1cc(C)nc(NS(=O)(=O)c2ccc(N)cc2)n1` [Sulfamethazine Sodium Salt]: the “z-score of prototroph abundance” value is 0.49.

Regarding `CCOC(=O)c1ccc(O)cc1` [Ethylparaben], the “z-score of prototroph abundance” value was -1.38.

With `CC[C@@H]1/C=C(\C)C[C@H](C)C[C@H](OC)[C@H]2O[C@@](O)(C(=O)C(=O)N3CCCC[C@H]3C(=O)O[C@H](/C(C)=C/[C@@H]3CC[C@H](Cl)[C@H](OC)C3)[C@H](C)[C@@H](O)CC1=O)[C@H](C)C[C@@H]2OC` [Pimecrolimus], the “z-score of prototroph abundance” value was -1.82.

As to `Cc1cc(NS(=O)(=O)c2ccc(N)cc2)no1` [Sulfamethoxazole], the “z-score of prototroph abundance” value is -0.28.

As for `CN1CCOC(c2ccccc2)c2ccccc2C1` (stereo not given) [Nefopam HCl], the “z-score of prototroph abundance” value was determined as 0.32.

For the compound `C#C[C@]1(O)CC[C@H]2[C@@H]3CCC4=CC(=O)CC[C@@H]4[C@H]3C(=C)C[C@@]21CC` [Etonogestrel], the “z-score of prototroph abundance” value was determined as 0.26.

Consider `COc1ccc(C(=O)NCc2ccc(OCCN(C)C)cc2)cc1OC` [Itopride hydrochloride], for which the “z-score of prototroph abundance” value is -0.3.

With `CN1[C@@H]2CC[C@H]1C[C@@H](OC(c1ccccc1)c1ccccc1)C2` [Benztropine mesylate], the “z-score of prototroph abundance” value was determined as 1.01.

On to `Oc1ccc([C@H]2COc3cc(O)ccc3C2)cc1` [Equol], for which the “z-score of prototroph abundance” value came out at 0.13.

Take `O=C1OCCN1/N=C/c1ccc([N+](=O)[O-])o1` [Furazolidone]: the “z-score of prototroph abundance” value is 3.52.

As to `Oc1c(Cl)cc(Cl)c(Cl)c1Cc1c(O)c(Cl)cc(Cl)c1Cl` [Hexachlorophene], the “z-score of prototroph abundance” value is -5.27.

`OCc1ccc(Cl)cc1Cl` [2,4-dichlorobenzyl alcohol]: the “z-score of prototroph abundance” value was -0.15.

Consider `COc1cc([C@@H]2c3cc4c(cc3[C@@H](O[C@@H]3O[C@@H]5CO[C@@H](C)O[C@H]5[C@H](O)[C@H]3O)[C@H]3COC(=O)[C@H]23)OCO4)cc(OC)c1O` [Etoposide], for which the “z-score of prototroph abundance” value is -0.82.

As for `CCn1cc(C(=O)O)c(=O)c2cnc(N3CCNCC3)nc21` [Pipemidic acid], the “z-score of prototroph abundance” value was -0.62.

As to `CN(C)CCCN1c2ccccc2Sc2ccc(Cl)cc21` [Chlorpromazine HCl], the “z-score of prototroph abundance” value is -0.29.

Take `CC1=C[C@H]2C(=O)O[C@H]3C[C@@H](C/C=C(\C)C[C@@H](C)/C=C/C=C4\CO[C@H](/C1=N\O)[C@@]42O)O[C@@]1(CC[C@H](C)[C@@H](C)O1)C3.CC[C@H]1O[C@]2(CC[C@@H]1C)C[C@@H]1C[C@@H](C/C=C(\C)C[C@@H](C)/C=C/C=C3\CO[C@@H]4/C(=N\O)C(C)=C[C@@H](C(=O)O1)[C@]34O)O2` [Milbemycin Oxime]: the “z-score of prototroph abundance” value was found to be 0.31.

With `C[C@@H](O)[C@H]1C(=O)N2C(C(=O)O)=C(S[C@@H]3CN[C@H](C(=O)Nc4cccc(C(=O)O)c4)C3)[C@H](C)[C@H]12` [Ertapenem sodium], the “z-score of prototroph abundance” value is 0.33.

Consider `CC(=O)OCC1=C(C(=O)O)N2C(=O)[C@@H](NC(=O)Cc3cccs3)[C@H]2SC1` [Cephalothin], for which the “z-score of prototroph abundance” value turned out to be 0.3.

As to `CC/C=C(\C(=O)N[C@@H]1C(=O)N2C(C(=O)OCOC(=O)C(C)(C)C)=C(COC(N)=O)CS[C@H]12)c1csc(N)n1` [Cefcapene Pivoxil Hydrochloride], the “z-score of prototroph abundance” value was -1.27.

For the compound `CCC[C@@H]1C[C@@H](C(=O)N[C@@H]([C@H]2O[C@H](SC)[C@H](OP(=O)(O)O)[C@@H](O)[C@H]2O)[C@H](C)Cl)N(C)C1` [Clindamycin Phosphate], the “z-score of prototroph abundance” value is -0.33.

Take `CCCCCOc1ccc(-c2ccc(-c3ccc(C(=O)N[C@H]4C[C@@H](O)[C@@H](O)NC(=O)[C@@H]5[C@@H](O)[C@@H](C)CN5C(=O)[C@H]([C@@H](C)O)NC(=O)[C@H]([C@H](O)[C@@H](O)c5ccc(O)cc5)NC(=O)[C@@H]5C[C@@H](O)CN5C(=O)[C@H]([C@@H](C)O)NC4=O)cc3)cc2)cc1`: the “z-score of prototroph abundance” value is -14.8.

For the compound `C[C@@H](O)[C@H]1C(=O)N2C(C(=O)O)=C([C@H]3CCCO3)S[C@H]12` [Faropenem Sodium], the “z-score of prototroph abundance” value is -1.08.

For the compound `CC(N)C12CC3CC(CC(C3)C1)C2` (stereo not given) [Rimantadine], the “z-score of prototroph abundance” value was -1.12.

Regarding `Oc1ccc(Cl)c2cccnc12` [Cloxiquine], the “z-score of prototroph abundance” value was -17.6.

Turning to `CC/C(=C(/CC)c1ccc(O)cc1)c1ccc(O)cc1` [Diethylstilbestrol], the “z-score of prototroph abundance” value was found to be 1.5.
